# DT40 TDP1 CPT: growth inhibition of DT40 Tdp1-/-;hTDP1 cells with camptothecin (screen for TDP1 inhibitors); 12% of 420,000 active; Potency, µM (top dose mostly 46.2 µM), actives largely listed as inhibitors; AID 686979; chicken DT40 Tdp1-/-;hTDP1 cells + 20 nM CPT, ATP luminescence, 48 h; also: nearly all actives have a fitted effect of over 55% in size
#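 Cell growth measured by CellTiter-Glo luminescence after a minimum 48 h, 37 C compound exposure with 20 nM CPT in Tdp1-knockout DT40 cells stably expressing hTDP1, seeded 400/well; qHTS titration format.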
# TGFb inhibitor: TGF-b pathway inhibition; HepG2 CAGA-GFP TGF-b/SMAD3 reporter, GFP fluorescence, 18 h; TGF-beta stimulated, 500 pg/mL final; Potency, µM (doses to about 46.1 µM), usual class: inhibitors; 1.2% of 410,000 active; also: nearly all actives have a fitted effect of over 65% in size
#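 TGF-beta reporter screen: HEPG2 CAGA-GFP, 1% FBS, 500 pg/mL TGF-beta final, 18 h; per-cell GFP summed per well; curves fitted and categorized by class.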
# TDP1 cell noCPT: qHTS for Inhibitors of human tyrosyl-DNA phosphodiesterase 1 (TDP1): qHTS in cells in absence of CPT | DT40 Tdp1-/- hTDP1 cells, no CPT, ATP luminescence, 48 h | Potency, µM (highest dose often 46.2 µM), actives largely listed as inhibitors | 15% of 420,000 active; also: nearly all actives have a fitted effect of over 55% in size
#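 Growth kinetics read by CellTiter-Glo luminescence after ≥48 hr at 37 °C. Cells: DT40 Tdp1-/- stably carrying human TDP1, 400 per well, compound exposure in the absence of CPT (DMSO vehicle).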
# S-ASM inh: blocks human secretory acid sphingomyelinase. Potency, µM (titrated, usually from 57.5 µM), usual class: inhibitors. 0.006% of 340,000 active. placental ASM, HMU-PC fluorogenic substrate, 60 min. P17405
#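 Fluorogenic HMU-PC substrate (9 uM final) is turned over by placental ASM in 60 min at 37 C after a 10 min compound preincubation. Reaction ended by alkaline stop (pH 10), with fluorescence read at 386/447 nm.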
# IL-1B inflam inh: inflammasome signaling inhibition, IL-1 beta readout | THP-1 LPS/ATP IL-1B secretion, AlphaLISA, 16 h; hits give low values | activity change, % at 57.5 µM | 4.7% of 360,000 active | AID 743279; in the data active = activity change below about -50%; inconclusive = mostly about -30% to -49%
#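 THP-1 cells pretreated 1 hr with compounds (up to 57.5 uM final), then stimulated with LPS (250 ng/mL final) plus ATP (1.25 mM final); secreted IL-1B measured by AlphaLISA after 16 hr, decreased signal indicating inhibition.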
# HepG2 tox: kills HepG2 cells in TGF-b inhibitor counter-screen; HepG2 CAGA-GFP viability, ATP luminescence, 18 h; Potency, µM (series often up to 46.1 µM), actives largely listed as cytotoxic; 0.76% of 410,000 active; AID 588856
#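 CellTiter-Glo luminescence gave cytotoxicity after 18 hours at 37 degrees C. The cells were HepG2 CAGA-GFP in 1% FBS DMEM, stimulated with 500 pg/mL TGF-beta after compound addition. %Activity was normalised to no-cell wells (complete cell-killing) and DMSO (no toxicity), and curves were fitted and classified.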
# A number is an active result; . = inactive; ? = inconclusive; / = no result shown; [ ] = another dose, or the depositor's remark. Most compounds without a hit are left out; they make up all but 19% or so of the library. Unless noted, calls follow the shape of the dose curve; as a rule, active = well fitted curve in the direction sought with a large enough effect; inconclusive = small, poorly fitted or top-dose-only effect, or another doubt; inactive = no such curve, though single readings can be large; an effect the other way counts as inactive or inconclusive.
SMILES,DT40 TDP1 CPT,TGFb inhibitor,TDP1 cell noCPT,S-ASM inh,IL-1B inflam inh,HepG2 tox
Clc1ccc(-c2nc(N3CCOCC3)nc3ccccc23)cc1,?,.,?,.,.,.
Cc1cccc(N2CCN(C(=O)Cn3nc(Cc4cccnc4)c4ccccc4c3=O)CC2)c1C,13µM,?,8.2µM,/,/,.
COc1ccc(OC)c(C(=O)COC(=O)COc2ccccc2)c1,15µM,?,5.8µM,.,?,.
CCC(C)(C)n1nnnc1C(c1ccc2ncccc2c1)N1CCN(c2nc3ccccc3s2)CC1 (stereo not given),21µM,.,?,.,.,.
CCN1CCN(c2ncnc3c2cnn3-c2ccc(C)cc2C)CC1,?,.,?,.,?,.
O=C(CCNc1ccc(F)cc1)c1ccco1,3.3µM,?,7.3µM,.,.,.
CCc1nn2c(=O)cc(COC(=O)c3ccc(NC(=O)c4cccs4)cc3)nc2s1,6.5µM,.,6.5µM,/,/,.
COc1cccc(OC)c1C(=O)OCC(=O)NC1CCCCCC1,?,.,?,.,.,.
Cc1nn(CC(=O)NC(C)C(C)C)c(C)c1S(=O)(=O)N1CCCCC1 (stereo not given),.,.,.,.,.,.
Cc1ccc(CS(=O)Cc2ccc(C(=O)NCc3ccc(OC(C)C)cc3)o2)cc1 (stereo not given),.,.,.,.,.,.
CC(=O)Oc1ccc2ccccc2c1C(NC(=O)Cc1ccccc1)c1ccc(Cl)cc1 (stereo not given),?,?,21µM,.,.,.
COc1cc(CN2CCCC(C(=O)c3ccccc3SC)C2)cc(OC)c1 (stereo not given),15µM,?,?,.,.,.
Cc1onc(-c2ccccc2Cl)c1C(=O)NCCCN1CCOCC1,.,.,.,.,.,.
COc1ccc(-c2csc(NC(C)c3nc4cc(Cl)c(N5CCCCC5)cc4n3CCCO)n2)cc1 (stereo not given),26µM,.,?,.,?,.
COc1ccc(C(CNC(=O)c2ccco2)N2CCOCC2)cc1 (stereo not given),.,.,.,.,.,.
Cc1ccc(SSc2cc(C)ccc2N)c(N)c1,7.31µM,?,8.2µM,.,-108.0,.
Cc1ccc(S(=O)(=O)N2CCCCC2)cc1NC(=O)COC(=O)CNC(=O)c1cc(Cl)cc([N+](=O)[O-])c1,.,.,.,.,.,.
Cc1ccc(OCC(=O)NNC(=O)c2ccc(F)c(S(=O)(=O)N3CCOCC3)c2)cc1C,.,.,.,/,.,.
COc1cc2c(cc1NC(=O)c1cc(-c3ccccn3)nc3ccccc13)oc1ccccc12,21µM,.,21µM,.,.,.
Cc1ccc(S(=O)(=O)n2cccc2/C=C/[N+](=O)[O-])cc1,2.91µM,14.1µM,2.91µM,/,?,12.6µM
CC(C)(C)OC(=O)NCc1ccc(CNC(=O)c2nc[nH]c2C(=O)N2CCN(c3ccccc3)CC2)cc1,?,?,25.9µM,.,.,.
COc1ccc(O)c(C2=Nc3ccccc3N=C(c3ccccc3)C2)c1,23µM,.,18µM,.,.,.
CCCCNCC1C(Oc2ccc(Cl)cc2)C(=O)N1c1ccccc1C (stereo not given),?,14.1µM,14.6µM,.,-195.5,15.8µM
CCc1ccc(CSc2nc(-c3ccc(OC)cc3)nc3c2Cc2c(CO)cnc(C)c2O3)cc1,.,.,.,/,/,.
O=C(Nc1ccc(F)c(Cl)c1)C1CCCN(C2=NS(=O)(=O)c3ccccc32)C1 (stereo not given),?,.,?,.,.,.
CCOc1cc(-c2nc(-c3ccccc3OC)no2)cc(OCC)c1OCC,?,.,29µM,.,?,.
COc1cccc(CSc2nc3cc4c(cc3cc2C)OCCO4)c1,?,.,29µM,.,.,.
